An excerpt weighted towards active compounds, which were near 27% of everything screened.
CYP2C19 inh – inhibitors of human CYP2C19; inhibition, % at 5 µM; P33261; CYP2C19 Supersomes, luciferin-H EGE luminescence, 30 min; 21% of 96,000 active;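 active = CYP2C19 inhibition above a set limit at 5 µM in the primary screen, cut at about 50% in these data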
CYP2C19 activ – cytochrome P450 2C19 (human) activation; AID 1025; 96,000 tested, under 10 active; P33261; activation factor at 5 µM; recombinant CYP2C19, luciferin-H EGE luminescence; active compounds read high; 0 = fully inhibited enzyme, 1 = untreated enzyme;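 active = activation factor of at least 2 at 5 µM in the primary screen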
CYP2C9 act – activators of human CYP2C9. recombinant CYP2C9, luciferin-H conversion, luminescence; active compounds read high; factor 1 = untreated enzyme, 0 = blocked. activation factor at 5 µM. 1.4% of 96,000 active. AID 1024;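 active = activation factor of 2 or more for CYP2C9 at a 5 µM dose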
CYP2C9 inh – blocks human cytochrome P450 2C9; P11712; CYP2C9 Supersomes, luciferin-H conversion, luminescence; inhibition, % at 5 µM; 20% of 96,000 active;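 active = blocking of liver enzyme CYP2C9 beyond about 50% at 5 µM, limit read from the data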
Cav32 inh – blocks human Cav3.2 T-type calcium channel. O95180. 4% of 100,000 active. B-score at 10 µM. Cav3.2-expressing cells, Fluo-4 calcium fluorescence FDSS; active compounds read low;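 active = single-dose well whose peak fluorescence ratio is a statistical outlier from its plate by either plate-standardised score or position-corrected B-score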
Of the large screens only hits and unclear results are named; the others gave an inactive call.

Brc1cccc(-c2nc(-c3ccncc3)no2)c1	CYP2C19 inh 96.8, CYP2C9 inh 51.6
CC1CCN(C(=S)c2ccccc2O)CC1	CYP2C19 inh 94
O=c1c2[nH]c3ccccc3c2ncn1CCCn1ccnc1	CYP2C9 inh 71.7
O=S(=O)(c1ccc2c(c1)OCCO2)N1CCC(c2nc3ccc(Cl)cc3[nH]2)CC1	CYP2C19 inh 84, CYP2C9 act 2.1
CC1CCc2nn(CC(=O)Nc3c(F)cc(F)cc3Br)cc2C1 (configuration not stated)	CYP2C9 inh 62
COC(=O)CSc1nc(C)cc(Oc2ccccc2)n1	CYP2C19 inh 86.3
CCCC(=O)NCCc1ccc(S(N)(=O)=O)cc1	none
COc1cccc(OC)c1-c1nn2c(-c3ccccc3Cl)nnc2s1	CYP2C19 inh 82.0
CCOC(=O)c1cccc(NC(=O)C(C)N2C(=O)c3ccccc3C2=O)c1 (configuration not stated)	CYP2C19 inh 57, CYP2C9 inh 97
COc1ccc(CCNC(=O)C2CCN(c3ccc(N4CCOCC4)nn3)CC2)c(OC)c1	none
O=C(Nc1ccc(Cc2ccncc2)cc1)C1CCC(N2C(=O)C3C4C=CC(C4)C3C2=O)CC1 (configuration not stated)	CYP2C19 inh 96, CYP2C9 inh 95
O=C(/C=C\Nc1cccc(F)c1)c1cccs1	CYP2C19 inh 55
C/C=C(\C)CN1CCN(c2ccc(C)cc2)CC1	CYP2C19 inh 86
CC1CCc2cc(F)ccc2N1C(=O)CSc1nnc(-c2cccs2)n1C (configuration not stated)	none
O=C(c1nn(Cc2ccccc2)c(=O)c2ccccc12)N1CCc2ccccc2C1	Cav32 inh -4
CC[C@@H](C(=O)n1nc(C)cc1C)[C@H](NS(=O)(=O)c1ccc(C)cc1)c1ccccc1	none
COCCCn1c(C)nc2c(c1=O)c1nc3ccccc3nc1n2CCc1ccccc1	CYP2C9 inh 80
COc1ccc(Nc2nc(N)nc(CN3CCN(c4ccccn4)CC3)n2)cc1	none (no result: Cav32 inh)
Cn1c(=O)c2c(nc(CN3CCN(C(=O)c4ccco4)CC3)n2Cc2ccc(Cl)cc2)n(C)c1=O	none
O=C(NCc1cccs1)Nc1cccs1	none
Fc1ccc(Cn2c(SCc3ccc(F)c(C(F)(F)F)c3)nnc2C(F)(F)F)cc1	CYP2C19 inh 64, CYP2C9 inh 56
O=C(NCCCN1CCOCC1)C1CCC(=O)N1C1CCCCC1 (configuration not stated)	none
O=C(c1ccc(=O)[nH]c1)N(Cc1ccco1)C1(C(=O)NC2CCCC2)CCCCC1	none (no result: Cav32 inh)
O=C1c2ccccc2NC(c2c(Cl)cccc2Cl)N1Cc1ccccc1 (configuration not stated)	Cav32 inh -11
COC(=O)c1ccccc1NC(=S)NC(=O)c1ccccc1C	CYP2C19 inh 51 (no result: Cav32 inh)
COc1ccccc1-n1nnnc1SCC(=O)Nc1ccccn1	none
COc1cccc(OC)c1OCCCCN1CCCC1	none
O=C(NCC1(N2CCOCC2)CCCCC1)c1ccc(Cl)c(S(=O)(=O)NCc2ccco2)c1	CYP2C19 inh 53, CYP2C9 inh 71
Cc1ccc(Nc2nc(C(=O)N3CCC(C(=O)N4CCN(C)CC4)CC3)cs2)cc1	CYP2C19 inh 77
CCOC(=O)CSC1=C(C#N)C(c2ccccc2OC)CC(=O)N1 (configuration not stated)	CYP2C19 inh 64.2 (no result: Cav32 inh)
CC1(C)Oc2ccc3ccc(=O)oc3c2/C(=C/NCCN/C=C2\C(=O)C(C)(C)Oc3ccc4ccc(=O)oc4c32)C1=O	none (no result: Cav32 inh)
Cc1cccc(/C=N/NC(=O)c2cc3c(s2)-c2ccccc2CC3)c1	none
CCCCC(=O)Nc1cc(NC(=O)CC)ccc1Cl	none
CCn1c(COc2cccc(C)c2)nnc1SCC(=O)Nc1cccc(C(=O)OC)c1	CYP2C9 inh 56.4
CCOc1ccc(S(=O)(=O)Nc2ccc(C(=O)N/N=C(\C)c3ccc(-n4ccnc4)cc3)cc2)cc1	CYP2C19 inh 99, CYP2C9 inh 99
COc1cccc(-c2nnc(SCC(=O)Nc3ccc(OC)c(OC)c3)n2N)c1	none
Cc1cc(C)c(NC(=O)CN(c2ccccc2)S(=O)(=O)N(C)C)c(C)c1	none
Cc1cc(C)c(NC(=O)C(C)Sc2nnc(-c3ccco3)n2-c2ccccc2)c(C)c1 (configuration not stated)	CYP2C19 inh 90, CYP2C9 inh 66
O=C(CSc1ccc(Cl)cc1)Nc1cccc(-c2nc3ncccc3o2)c1	CYP2C9 inh 51
Cc1ccc(C(=O)N2CCOCC2)cc1Cl	none
CCO[C@H]1OC(C(=O)O)=C[C@@H](c2ccccc2)[C@@H]1CCCO	none (no result: CYP2C19 inh, CYP2C19 activ, CYP2C9 act, CYP2C9 inh)
C[C@@H]1NC(=O)c2cc([N+](=O)[O-])cc(I)c2OCC[C@@H](C(N)=O)NC(=O)[C@H](CCC(=O)O)NC1=O	none (no result: CYP2C19 inh, CYP2C19 activ, CYP2C9 act, CYP2C9 inh)
Cn1c(CNC(=O)Nc2ccccc2)nnc1SCc1ccccc1	none
Cc1ccc(-c2noc(CCC(=O)NCCc3ccccc3Cl)n2)cc1	none
CCCc1c(O)c2ccccc2n(-c2ccccc2)c1=O	none
Cc1cc(NC(=O)/C=C/c2ccccc2)no1	none
O=C(COc1cc(O)c2c(=O)cc(-c3ccccc3)oc2c1)c1ccccc1	CYP2C9 inh 59
C=CCn1c(SCn2nnc3ccccc3c2=O)nc2scc(-c3cccs3)c2c1=O	CYP2C9 inh 72
O=C(NCCCN1CCN(c2cccc(Cl)c2)CC1)C1(S(=O)(=O)c2ccc(Cl)cc2)CC1	Cav32 inh -6.92
CCCc1cc(-c2n[nH]c(=S)n2C(C)c2ccccc2)cs1 (configuration not stated)	CYP2C19 inh 81, CYP2C9 inh 97, Cav32 inh -4.6
Cc1onc(-c2ccccc2)c1C(=O)NC(C)C	none
CC(Cc1ccccc1)N/C=C1\CC(=O)NC1=O (configuration not stated)	none
CCCCOc1ccc(/C=N/NC(=S)Nc2cccc(C)c2C)cc1	none
C[C@@H]1NC(=O)N[C@@H]1CCCCCC(=O)O	none (no result: CYP2C19 inh, CYP2C19 activ, CYP2C9 act, CYP2C9 inh)
Cc1ccc(S(=O)(=O)NC2CCC(C(=O)O)CC2)cc1 (configuration not stated)	none

Screening data from PubChem.
